Hits are enriched below; roughly 6.5% of the tested compounds scored in any of these assays.
HCMV antiviral: blocks human cytomegalovirus replication; HFF cells, HCMV-luciferase reporter, 72 h; active compounds read low; activity change, negative = inhibition, % at 57.5 µM; 410,000 compounds, 4.5% hits; in the data active means activity change below about -60%; inconclusive means no clear call, values can overlap the other calls; inactive means above about -39%
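Two compound doses tested in HFFs infected with HCMV-luciferase, MOI 1 PFU/cell, 72 h at 37C. Lysate luminescence read with OneGlo; data normalized against buffer-only and 10uM Salinomycin inhibitor controls.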
VACV mCherry inh: vaccinia inhibition (mCherry reporter). Potency, µM (titrated, usually from 36.5 µM), without a hit: top-dose activity change, negative = inhibition, hits mostly inhibitors. Vaccinia virus mCherry reporter infection, fluorescence. 310,000 compounds, 0.63% hits; calls by dose curve; tested in A549 cells; further: potency means the concentration at half of the fitted maximal effect; nearly all actives have a fitted effect of over 35% in size
FMDV antiviral: antivirals against foot and mouth disease virus | 410,000 compounds, 1.2% hits | FMDV antiviral cell-based qHTS | Potency, µM (top dose mostly 57.9 µM), for the others: top-dose activity change, negative = inhibition, usual class: inhibitors | AID 1159524; calls by dose curve; tested in HEK293T cells; further: read-out not given here; potency means the concentration at half of the fitted maximal effect; nearly all actives have a fitted effect of over 45% in size
LASV entry inh: Lassa virus entry inhibition | 300,000 compounds, 1.2% hits | Potency, µM (top dose mostly 37.9 µM), inactives show top-dose activity change, negative = inhibition, most hits filed as inhibitors | Lassa virus pseudotype entry inhibition, cell reporter | AID 540256; calls by dose curve; tested in HEK293 cells; further: potency means the concentration at half of the fitted maximal effect; nearly all actives have a fitted effect of over 50% in size
Vaccinia Venus: inhibitors of vaccinia virus (Venus reporter) | Vaccinia virus Venus reporter expression, fluorescence | Potency, µM (top dose mostly 36.5 µM), without a hit: at the top dose activity change, negative = inhibition, hits mostly inhibitors | 330,000 compounds, 0.46% hits | AID 720580; calls by dose curve; tested in A549 cells; further: potency means the concentration at half of the fitted maximal effect; nearly all actives have a fitted effect of over 30% in size
Marburg entry inh: Marburg virus entry inhibition. Marburg virus pseudotyped entry inhibition, cell reporter. Potency, µM (titrated, usually from 37.8 µM), for the others: at the highest dose activity change, negative = inhibition, actives largely listed as inhibitors. 300,000 compounds, 1.8% hits. AID 540276; calls by dose curve; tested in HEK293 cells; further: potency means the concentration at half of the fitted maximal effect
Active calls of the source: *; i = inactive; ? = inconclusive; . = no result given; [ ] = remark or other dose. On the % scale 0 is the no-effect control and ±100 the full control effect.

SMILES	HCMV antiviral	VACV mCherry inh	FMDV antiviral	LASV entry inh	Vaccinia Venus	Marburg entry inh
CCC(=O)NC(c1ccc(OC)c(OC)c1)c1cc(Cl)c2cccnc2c1O (stereo not given)	-110*	11µM*	-16%	?	?	?
Cc1ccc(S(=O)(=O)N2CCN(c3nc(-n4cccn4)nc4ccccc34)CC2)cc1	.	-9%	.	.	-8%	.
COc1ccc(C(=O)c2sc3nc(C)cc(-c4cccs4)c3c2N)cc1OC	-61*	?	?	2%	-28%	?
CCn1c(CSCc2ccc(C)cc2)nnc1SCC(=O)N1CCN(c2ccccc2)CC1	-34	?	22µM*	-16%	?	?
COc1ccccc1CNc1cc(-c2cccc(C#N)c2)ncn1	.	.	-17%	.	.	.
COc1ccc(CCNC(=O)Cn2nc(C)c3c(C)n(-c4ccccc4)nc3c2=O)c(OC)c1	-1	.	-24%	.	.	.
CC(C)C[C@H](NC(=O)c1nc[nH]c1C(=O)N[C@@H](CC(C)C)C(=O)OC(C)(C)C)C(=O)OCc1ccccc1	-101*	-22%	-25%	.	-21%	.
Cn1c(Sc2nc3ccccc3n2C)nc2ccccc21	-95*	.	-13%	?	.	?
O=[N+]([O-])c1ccc2nc(-[n+]3c(-c4ccccc4)cc(-c4ccccc4)cc3-c3ccccc3)[nH]c2c1	.	?	0%	23µM*	?	?
CCCNC(=O)Nc1nc2ccccc2s1	20	.	-5%	.	.	.
CCOC(=O)c1c(NC(=O)C2c3ccccc3Oc3ccccc32)sc(C(=O)N(CC)CC)c1C	.	.	?	?	-28%	13µM*
CN1CCN(C(c2ccc(F)cc2)c2ccc3cccnc3c2O)CC1 (stereo not given)	.	.	-4%	.	.	.
O=C(Nc1ccc(Oc2nnc(-c3ccccc3)c3ccccc23)cc1)c1ccccc1	-60*	-6%	?	3%	-8%	?
Cc1ccc(CNC(C)c2ccccc2)s1 (stereo not given)	9	1%	-24%	?	-1%	?
CC(=O)c1cccc(NC(=O)c2ccc3c(=O)n4c(nc3c2)CCCCC4)c1	?	-2%	2%	7%	-3%	-11%
Cc1c(NS(=O)(=O)c2ccccc2)c(=O)n(-c2ccccc2)n1C	-10	.	2%	-19%	.	?
O=C(CCCN1C(=O)/C(=C/c2cccc(Br)c2)SC1=S)NCCCN1CCOCC1	-90*	71%	-2%	-9%[46.1 µM]	410%	?
O=C1[C@H](Cc2ccccc2)NC/C=C\C[C@@H](c2ccc(Cl)cc2)N1Cc1ccccc1	.	0%	.	.	-13%	.
Cc1nc2ccccc2nc1CN1CCOc2ccc(C3(O)CCN(c4ccccc4F)CC3)cc2C1	.	-15%	?	.	-9%	.
CC(=O)c1cccc(NC(=O)NCCc2c[nH]c3ccccc23)c1	-82*	i[7.34 µM]	-4%	0%	3%[7.34 µM]	-3%[46.1 µM]
COCCn1c(N)c(S(=O)(=O)c2cccs2)c2nc3ccccc3nc21	.	i	.	23%	-14%	-5%
COc1ccc(C(=O)c2c(-c3ccc(OC)cc3)oc3ccc(-c4ccc(OC)nc4)cc23)cc1	-11	-6%	-22%	.	-21%	.
CC1=C(C)/C(=N\OS(=O)(=O)c2ccc(C)cc2)C=CC1=O	-86*	-8%	20µM*	6.3µM*	-15%	1.4µM*
Cc1ccc(C(=O)/C=C/C(=O)O)cc1	2	-7%	?	.	-16%	.
CCOC(=O)C1=C(C)N(c2ccc(C)c(C)c2)C(=O)/C1=C\c1ccco1	5	.	-1%	2%	.	-25%
SMILES	HCMV antiviral	VACV mCherry inh	FMDV antiviral	LASV entry inh	Vaccinia Venus	Marburg entry inh
COc1ccc(CN2CCN(C(=O)c3ccc(S(=O)(=O)N4CCCCCC4)cc3)CC2)cc1F	-77*	?	14µM*	?	-24%	?
CCCN(CCC)CCNC(=O)C1CCN(c2nc3ccc(CC)cc3s2)CC1	-98*	-10%[7.34 µM]	-2%	?	-5%[7.34 µM]	?
OC(CNCc1ccco1)Cn1c2ccccc2c2ccccc21 (stereo not given)	56	.	-7%	?	.	16µM*
CNC(=O)Oc1ccc(-c2cn3cc(Cl)ccc3n2)cc1	?	-7%	?	7.3µM*	-10%	8.2µM*
CCc1ccccc1NC(=O)Cn1c(=O)n(-c2ccc(C)cc2)c(=O)c2c1c1cc(C)ccc1n2C	16	-11%	-9%	1%[46.1 µM]	-2%	.
Cc1cccc(OCC(O)Cn2c(=N)n(Cc3ccccc3)c3ccccc32)c1 (stereo not given)	-10	.	?	.	.	.
CN(CC(=O)NCCc1ccc(S(N)(=O)=O)cc1)Cc1ccc(Cl)cc1Cl	-86*	-24%	?	-17%	-16%	?
CCN(C(=O)CN1C(=O)COc2ccc(S(=O)(=O)N3CCCCCC3)cc21)c1cccc(C)c1	-63*	-16%	5%	8%[46.1 µM]	-20%	?
CCOC(=O)c1cnc(SCC(=O)Nc2ccc(NC(C)=O)c(OC)c2)nc1N	11	.	25%	-6%	.	?
O=C1/C(=C/c2cccs2)SC(=S)N1CC(=O)N1CCCCC1CCO (stereo not given)	-83*	.	12%	.	.	.
CCCCc1ccc(-c2ccc(C)cc2O)nc1	21	.	-19%	10µM*	.	?
O=C(c1ccccc1)N1CCN(c2ncnc3sc4c(c23)CCC4)CC1	?	.	22µM*	-18%	.	?
CCNc1ccccc(C(=O)/C=C/c2ccc3c(c2)OCO3)c1=O	-2	.	?	-17%	0%	-1%
COc1ccc2c(c1)OC(C)CN(CCNC(=O)c1cccc(N3CCNC3=O)c1)C2 (stereo not given)	.	-16%	4%	.	-15%	.
O=C(CCCN1C(=O)/C(=C/c2cccc(Br)c2)SC1=S)Nc1cccnc1	-99*	?	-2%	?	-28%	?
N#Cc1c[nH]n2c(NC3CCCC3)c(-c3ccc(Br)cc3)nc12	-14	-18%	-14%	-27%[46.1 µM]	-26%	?
CCOc1ccc(-c2onc(C(F)(F)F)c2-c2cscn2)c(O)c1	-32	.	?	-3%	.	2%
O=C(Nc1cccc(S(=O)(=O)NC2=NCCC2)c1)c1ccc(C(F)(F)F)cc1	-60*	-9%	-24%	0%	-18%	-15%
Cc1nn(-c2ccccc2)c(C)c1NC(=O)COc1cc(F)ccc1[N+](=O)[O-]	?	.	25µM*	.	.	.
Cc1c(Cl)cccc1NC(=O)c1oc2ccc(S(=O)(=O)N3CCCCCC3)cc2c1C	-2	-13%	-9%	25%[46.1 µM]	-17%	.
CCc1cc(OCCN(C)C)ccc1Cl	21	-2%	-1%	.	-7%	-6%[46.1 µM]
COC(=O)C1=CN(CCCN2CCCC2=O)C=C(C(=O)OC)C1c1ccccc1C(F)(F)F	-65*	.	-20%	?	-13%	-7%
